The AC50 is the midpoint of the concentration-response curve, whichever way the signal moves.

The nature of test [1]: BSK_hDFCGF_SRB: Viability Assessment in the BioMAP Diversity Plus: hDFCGF Assay (AID 2283061).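 Also: cells exposed to compound for 24 h before the read.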 The settings on record: primary human foreskin fibroblasts. The essentials:
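Primary human foreskin fibroblasts; 24 h post-dose; fixed 10% TCA, stained 0.1% SRB, A560 read; total protein as overt cytotoxicity measure; curves fit bidirectionally vs DMSO control.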

Read-out in test [2]: Monokine induced gamma interferon (MIG), CXCL9 (gene 4283)
As to the kind of experiment: BSK_hDFCGF_MIG: BioMAP Diversity Plus: hDFCGF Assay for Monokine induced gamma interferon (MIG) Biomarker Activity (AID 2283063). The settings on record: primary human foreskin fibroblasts; actives raise or lower the signal. The essentials:
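Fibroblasts (human foreskin, primary) dosed, 24 h, MIG by ELISA; fit bidirectional vs DMSO.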

Read-out in test [3]: Matrix Metallopeptidase 1 (MMP1), MMP1 (gene 4312)
Put plainly: BSK_hDFCGF_MMP1: BioMAP Diversity Plus: hDFCGF Assay for Matrix Metallopeptidase 1 (MMP1) Biomarker Activity (AID 2283064). The settings on record: primary human foreskin fibroblasts; actives raise or lower the signal. The essentials: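 ELISA read-out of MMP1 from human foreskin fibroblasts (primary skin cells), 24 h post-dose. Gain or loss of signal was fitted bidirectionally versus DMSO negative control; cytotoxicity was checked by SRB in parallel cultures.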

Read-out in test [4]: Plasminogen activator inhibitor-1 (PAI1), SERPINE1 (gene 5054)
Put plainly: BSK_hDFCGF_PAI1: BioMAP Diversity Plus: hDFCGF Assay for Plasminogen activator inhibitor-1 (PAI1) Biomarker Activity (AID 2283066). The settings on record: primary human foreskin fibroblasts; actives raise or lower the signal. In a few lines:
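Human skin fibroblast cultures receive chemical for 24 h before PAI-1 is measured by ELISA; signal changes are fitted bidirectionally against DMSO-treated wells.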

Read-out in test [5]: Interferon-gamma inducible Protein 10 (IP10), CXCL10 (gene 3627)
As to the kind of experiment: BSK_KF3CT_IP10: BioMAP Diversity Plus: KF3CT Assay for Interferon-gamma inducible Protein 10 (IP10) Biomarker Activity (AID 2283068). The settings on record: primary human keratinocytes with fibroblasts; actives raise or lower the signal. In a few lines:
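ELISA read-out of IP-10 after 24 h chemical dosing of human skin primary co-culture (keratinocytes, foreskin fibroblasts). Gain or loss of signal relative to DMSO, bidirectional curve fit.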

The nature of test [6]: BSK_KF3CT_SRB: Viability Assessment in the BioMAP Diversity Plus: KF3CT Assay (AID 2283069).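 Also: total protein by sulforhodamine B staining as a cytotoxicity measure.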 The settings on record: primary human keratinocytes with fibroblasts. The essentials: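 SRB read-out at 560 nm (0.1% stain, TCA-fixed cells) gauges overt cytotoxicity in a human skin keratinocyte–fibroblast co-culture 24 h post-dosing. Signal change was fitted bidirectionally relative to DMSO control.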

Read-out in test [7]: Interleukin-1 alpha (IL1a), IL1A (gene 3552)
Put plainly: BSK_KF3CT_IL1a: BioMAP Diversity Plus: KF3CT Assay for Interleukin-1 alpha (IL1a) Biomarker Activity (AID 2283070). The settings on record: primary human keratinocytes with fibroblasts; actives raise or lower the signal. The essentials: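 Primary skin co-culture (keratinocytes, foreskin fibroblasts), 24 h exposure; ELISA for IL-1a; bidirectional curve fit vs DMSO.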

Read-out in test [8]: TIMP metallopeptidase inhibitor 2 (TIMP2), TIMP2 (gene 7077)
As to the kind of experiment: BSK_KF3CT_TIMP2: BioMAP Diversity Plus: KF3CT Assay for TIMP metallopeptidase inhibitor 2 (TIMP2) Biomarker Activity (AID 2283071). The settings on record: primary human keratinocytes with fibroblasts; actives raise or lower the signal. In a few lines: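 Measurements come from ELISA detection of TIMP-2 at 24 hours in a dosed human keratinocyte and foreskin fibroblast co-culture. DMSO serves as negative control and baseline.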

Read-out in test [9]: C-C motif chemokine 2 (Homo sapiens) (UniProt P13500)
Put plainly: BSK_KF3CT_MCP1: BioMAP Diversity Plus: KF3CT Assay for Monocyte Chemoattractant Protein 1 (MCP1/CCL2) Biomarker Activity (AID 2283073). The settings on record: primary human keratinocytes with fibroblasts; actives raise or lower the signal. In a few lines:
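KF3CT skin co-culture (keratinocytes/foreskin fibroblasts), 24 h post-dose; MCP-1 by ELISA; gain/loss of signal fit bidirectionally vs DMSO baseline.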

Read-out in test [10]: Matrix Metallopeptidase 9 (MMP9), MMP9 (gene 4318)
Put plainly: BSK_KF3CT_MMP9: BioMAP Diversity Plus: KF3CT Assay for Matrix Metallopeptidase 9 (MMP9) Biomarker Activity (AID 2283074). The settings on record: primary human keratinocytes with fibroblasts; actives raise or lower the signal. The essentials:
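ELISA read-out of MMP-9 at 24 h post-dosing in a co-culture of human skin keratinocytes and foreskin fibroblasts. Gain or loss of signal was fitted in both directions against DMSO.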

Read-out in test [11]: urokinase plasminogen activator (uPA), PLAU (gene 5328)
As to the kind of experiment: BSK_KF3CT_uPA: BioMAP Diversity Plus: KF3CT Assay for urokinase plasminogen activator (uPA) Biomarker Activity (AID 2283075). The settings on record: primary human keratinocytes with fibroblasts; actives raise or lower the signal. The essentials:
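Skin co-culture (keratinocytes + foreskin fibroblasts), human primary; 24 h post-dose; uPA by ELISA; gain/loss fit vs DMSO baseline.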

Test [12] is described as follows: BSK_LPS_SRB: Viability Assessment in the BioMAP Diversity Plus: LPS Assay (AID 2283079).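 Also: total protein by sulforhodamine B absorbance as a cytotoxicity measure; measured one day after compound addition.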 The settings on record: primary human HUVEC with PBMC. In a few lines: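 HUVEC + PBMC co-culture, LPS-stimulated; compound 24 h. 10% TCA fix, 0.1% SRB stain, A560. Bidirectional fit vs DMSO.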
Read-out in test [13]: Vascular cell adhesion molecule 1 (VCAM1), VCAM1 (gene 7412)
As to the kind of experiment: BSK_LPS_VCAM1: BioMAP Diversity Plus: LPS Assay for Vascular cell adhesion molecule 1 (VCAM1) Biomarker Activity (AID 2283086). The settings on record: primary human HUVEC with PBMC; actives raise or lower the signal. In a few lines:
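Measured by ELISA: VCAM-1 in LPS-activated HUVEC/PBMC co-cultures 24 h after treatment. Values reflect bidirectional fitting with DMSO as baseline.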

Read-out in a further test: CD38, CD38 (gene 952)
Put plainly: BSK_SAg_CD38: BioMAP Diversity Plus: SAg Assay for CD38 Biomarker Activity (AID 2283087). The settings on record: primary human HUVEC with PBMC; actives raise or lower the signal. In a few lines:
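Measures CD38 on a human endothelial/PBMC co-culture driven by SEB and TSST-1, 24 h after compound exposure, using ELISA with fluorescence detection; DMSO defines baseline for bidirectional curve fitting.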

Read-out in test [14]: Monocyte Chemoattractant Protein-1 (MCP1), CCL2 (gene 6347)
As to the kind of experiment: BSK_SAg_MCP1: BioMAP Diversity Plus: SAg Assay for Monocyte Chemoattractant Protein-1 (MCP1) Biomarker Activity (AID 2283090). The settings on record: primary human HUVEC with PBMC; actives raise or lower the signal. In a few lines: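 Values derive from bidirectional fitting of ELISA-measured MCP1 against DMSO controls. Readings were taken 24 h after dosing human vascular endothelial cells co-cultured with peripheral blood mononuclear cells under superantigen stimulation.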

Read-out in test [15]: E-selectin (Homo sapiens) (UniProt P16581)
As to the kind of experiment: BSK_SAg_Eselectin: BioMAP Diversity Plus: SAg Assay for Eselectin Biomarker Activity (AID 2283091). The settings on record: primary human HUVEC with PBMC; actives raise or lower the signal. The essentials: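 E-selectin ELISA readout at 24 h post-dosing in human umbilical vein endothelial cell/PBMC co-culture; gain or loss of signal fitted relative to DMSO baseline.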

Read-out in test [16]: Monokine induced gamma interferon (MIG), CXCL9 (gene 4283)
Put plainly: BSK_SAg_MIG: BioMAP Diversity Plus: SAg Assay for Monokine induced gamma interferon (MIG) Biomarker Activity (AID 2283092). The settings on record: primary human HUVEC with PBMC; actives raise or lower the signal. The essentials: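 Endothelial cells and PBMC were co-cultured, exposed to test chemicals, and sampled 24 h later. MIG was measured by ELISA, and responses were fitted in both directions relative to DMSO.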

Read-out in test [17]: Interleukin-8 (IL8), CXCL8 (gene 3576)
Put plainly: BSK_SAg_IL8: BioMAP Diversity Plus: SAg Assay for Interleukin-8 (IL8) Biomarker Activity (AID 2283094). The settings on record: primary human HUVEC with PBMC; actives raise or lower the signal. In a few lines:
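Primary human endothelial cells with PBMC, exposed 24 h; IL-8 determined by ELISA, analysed bidirectionally relative to DMSO.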

Test [18] is described as follows: BSK_SAg_SRB: Viability Assessment in the BioMAP Diversity Plus: SAg Assay (AID 2283096).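 Also: cells read one day after compound addition; hits may be either gain or loss of signal compared with DMSO.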 The settings on record: primary human HUVEC with PBMC. The essentials: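 Compounds were added to a human vascular co-culture of umbilical vein endothelium and PBMC. After 24 h, parallel cultures were fixed with 10% TCA, stained with 0.1% sulforhodamine B and read at 560 nm. Gain or loss of signal was fitted relative to DMSO.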

Read-out in test [19]: Interferon-inducible T-cell alpha chemoattractant (ITAC), CXCL11 (gene 6373)
As to the kind of experiment: BSK_hDFCGF_ITAC: BioMAP Diversity Plus: hDFCGF Assay for Interferon-inducible T-cell alpha chemoattractant (ITAC) Biomarker Activity (AID 2284251). The settings on record: primary human foreskin fibroblasts. The essentials:
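Measured by ELISA, the chemokine level serves as the endpoint in human skin fibroblast primary cultures 24 h after compound addition. Increases relative to DMSO-treated wells define activity.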

Several values for one entry are separate records, joined by “and”; a condition that tells them apart may be missing. Equal entries are not always repeated. Some structures have more than one record in an assay (separate samples or runs), and their calls can disagree. Activity calls are given as the source filed them. The calls were made as follows: active = hit-call score of the fitted dose curve at least 0.9, where 1 is the maximum; inactive = score below 0.9.

Sequence of E-selectin (Homo sapiens) (P16581 whole entry, looked up): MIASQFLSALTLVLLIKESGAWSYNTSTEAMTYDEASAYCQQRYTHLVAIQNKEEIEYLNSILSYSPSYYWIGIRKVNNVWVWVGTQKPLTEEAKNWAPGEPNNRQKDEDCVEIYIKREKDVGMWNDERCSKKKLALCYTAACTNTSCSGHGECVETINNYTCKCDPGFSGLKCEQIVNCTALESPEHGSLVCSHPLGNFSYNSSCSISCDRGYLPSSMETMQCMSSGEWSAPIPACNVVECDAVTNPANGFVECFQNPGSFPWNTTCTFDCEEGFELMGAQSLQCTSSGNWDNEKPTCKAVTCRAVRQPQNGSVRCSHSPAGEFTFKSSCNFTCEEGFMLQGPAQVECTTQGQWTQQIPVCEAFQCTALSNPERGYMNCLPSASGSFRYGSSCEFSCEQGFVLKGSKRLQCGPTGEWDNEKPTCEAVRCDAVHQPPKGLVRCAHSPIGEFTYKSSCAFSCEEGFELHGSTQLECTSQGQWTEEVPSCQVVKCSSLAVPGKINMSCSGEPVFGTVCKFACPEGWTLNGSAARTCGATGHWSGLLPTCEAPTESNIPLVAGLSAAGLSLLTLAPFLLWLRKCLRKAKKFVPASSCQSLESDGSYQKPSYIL

Regarding `COc1ccc(C(=O)c2ccccc2O)c(O)c1`, the outcome in [1], in test [2], in [3], in test [4], in test [5] and in [6] was inactive. The result in test [7], in test [8], in [9], in test [10], in test [11] and in [12] was inactive. The outcome in [13] was “inactive”; with CD38, CD38 (gene 952), “inactive”; in [14] it was “inactive”; in [15] it was “inactive”; in [16], “inactive”; in test [18], “inactive”. The result in test [19] was inactive. In addition, the concentration at half-maximal activity (AC50) in test [17] is 29.5 µM (active) and 24.6 µM (active); in test [19], 28.3 µM (active).
Consider `CC(C)C1OCCN1CCOC(=O)NCCCCCCNC(=O)OCCN1CCOC1C(C)C` (stereo not given), for which the result in test [1], in test [2], in [3], in test [4], in test [5] and in test [6] was inactive. The result in [7], in test [8], in test [9], in test [10], in test [11] and in [12] was inactive. Also, the outcome in [13] was “inactive”; with CD38, CD38 (gene 952) it was “inactive”; in test [14], “inactive”; in test [15], “inactive”; in [16], “inactive”; in test [17], “inactive”. Besides, the result in test [18] and in [19] was inactive.
On to `Cc1c(C(N)=O)cc([N+](=O)[O-])cc1[N+](=O)[O-]`, for which the outcome in test [1], in test [2], in [3], in test [4], in test [5] and in test [6] was inactive. Moreover, the result in [7], in test [8], in test [9], in test [10], in test [11] and in test [12] was inactive. The outcome in [13] was “inactive”; in the test with CD38, CD38 (gene 952), “inactive”; in test [14], “inactive”; in [15], “inactive”; in test [16], “inactive”; in test [17] it was “inactive”. Further, the outcome in [18] and in test [19] was inactive.
In the case of `CC[N+](CC)(CC(=O)Nc1c(C)cccc1C)Cc1ccccc1`, the result in test [1], in [2], in test [3], in [4], in [5] and in test [6] was inactive. For the same compound, the outcome in test [7], in test [8], in [9], in [10], in test [11] and in [12] was inactive. Also, the outcome in [13] is “inactive”; in the test with CD38, CD38 (gene 952), “inactive”; in test [14], “inactive”; in test [15], “inactive”; in [16] it was “inactive”; in test [17], “inactive”. Besides, the outcome in [18] was inactive.
Regarding `CCCCC(CC)COC(=O)C=Cc1ccc(OC)cc1` (stereo not given), the outcome in [1], in test [3], in test [4], in test [5], in test [6] and in test [7] was inactive. The result in [8], in test [9], in test [10], in test [11], in [13] and in test [16] was inactive. In addition, the result in test [19] was inactive. The AC50 in test [2] is 12 µM (active) and 10.2 µM (active); in [12], 32.1 µM (active) and 36.7 µM (active); with CD38, CD38 (gene 952) it was 28.5 µM (active) and 20 µM (active); in [14], 31.7 µM (active) and 32.3 µM (active); in test [15], 25.9 µM (active) and 18.8 µM (active); in test [17], 23.5 µM (active) and 36.7 µM (active). For the same compound, the AC50 in test [18] is 31 µM (active) and 35.2 µM (active).
Regarding `C1CN(CCOCCN2CCOCC2)CCO1`, the outcome in test [1], in test [2], in test [3], in [4], in test [5] and in [6] was inactive. Also, the outcome in test [7], in [8], in [9], in test [10], in [11] and in test [12] was inactive. Besides, the outcome was “inactive” in test [13]; “inactive” in the test with CD38, CD38 (gene 952); “inactive” in [14]; “inactive” in test [15]; “inactive” in test [16]; “inactive” in [17]. The outcome in test [18] and in test [19] was inactive.

The record behind these values is PubChem BioAssay (EPA / NIEHS).
